Experimental data published in the supplement of paper PMC6555819.

Assays:
Assay in all cases: PBM binding z-score (relative to random genomic background probes); higher = stronger binding; sequences stand for … in GC…GCGATTGACAGCGTAGAATGAAGG
[1] = test system: PPARg:RXRa DBDmut IVT, anti-RXR (DBD mutation: RXRa K156A/R161A, NR concentration 270 nM, RXRa partner concentration 90 nM)
Outline: (§1)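 Regression normalization was applied to scanned fluorescence from custom Agilent 4×180K protein-binding microarrays. Before scanning, arrays were incubated 1 h with ligand-free nuclear receptor dimers, and binding was detected with antibodies against each partner (one per run). Binding z-scores use the random background probes as reference.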

[2] = test system: PPARg:RXRa IVT, anti-PPARg (NR concentration 270 nM, RXRa partner concentration 90 nM)
Outline: as §1

[3] = test system: PPARg DBDmut:RXRa IVT, anti-PPARg (DBD mutation: PPARg1 K132A/R137A, NR concentration 270 nM, RXRa partner concentration 90 nM)
Outline: as §1

[4] = test system: PPARg DBDmut IVT, anti-PPARg (DBD mutation: PPARg1 K132A/R137A, NR concentration 270 nM)
Outline: as §1

[5] = test system: PPARg homodimer (NR concentration 180 nM)
Outline: as §1

[6] = test system: PXR:RXRa (NR concentration 270 nM, RXRa partner concentration 90 nM)
Outline: as §1

[7] = test system: PXR homodimer (NR concentration 270 nM)
Outline: as §1

[8] = test system: RARa:RXR (NR concentration 270 nM, RXRa partner concentration 90 nM)
Outline: as §1

[9] = test system: RARa homodimer (NR concentration 270 nM)
Outline: as §1

[10] = test system: RARb:RXRa (NR concentration 270 nM, RXRa partner concentration 90 nM)
Outline: as §1

[11] = test system: RARb homodimer (NR concentration 270 nM)
Outline: as §1

[12] = test system: RARg:RXRa (NR concentration 270 nM, RXRa partner concentration 90 nM)
Outline: as §1

[13] = test system: RARg homodimer (NR concentration 270 nM)
Outline: as §1

[14] = test system: RXRa DBDmut IVT, anti-RXR (DBD mutation: RXRa K156A/R161A, NR concentration 90 nM)
Outline: as §1

[15] = test system: RXRa homodimer (NR concentration 180 nM)
Outline: as §1

[16] = test system: THRa:RXRa (NR concentration 90 nM, RXRa partner concentration 90 nM)
Outline: as §1

[17] = test system: THRa homodimer (NR concentration 90 nM)
Outline: as §1

[18] = test system: VDR homodimer (NR concentration 270 nM)
Outline: as §1

Sequence | PBM binding z-score [1] | PBM binding z-score [2] | PBM binding z-score [3] | PBM binding z-score [4] | PBM binding z-score [5] | PBM binding z-score [6] | PBM binding z-score [7] | PBM binding z-score [8] | PBM binding z-score [9] | PBM binding z-score [10] | PBM binding z-score [11] | PBM binding z-score [12] | PBM binding z-score [13] | PBM binding z-score [14] | PBM binding z-score [15] | PBM binding z-score [16] | PBM binding z-score [17] | PBM binding z-score [18]
TCGAGTAGGTTAGTCGGGGCATCCAGCCAACATA | 2.28 | 2.09 | -0.561 | 0.0213 | -0.139 | 0.0331 | -0.0889 | 0.263 | -0.138 | 0.628 | 0.213 | 0.0156 | -0.131 | -0.109 | 0.28 | 1.05 | -0.433 | -0.177
CCAGACAGGTGAAAGGTAACTCAATCTGGTACGC | 2.13 | 2.83 | -0.064 | -0.205 | 1.32 | 1.09 | 0.164 | 2.31 | 0.578 | 1.11 | 1.19 | 1.48 | 0.946 | 0.203 | 2.39 | 1.1 | 0.0708 | -0.0474
CCTTACCGGTCACGAGGTTATAGCACGACGAGCG | 1.09 | 2.32 | 0.31 | 0.533 | 2.18 | 1.92 | 0.733 | 2.66 | 1.45 | 3.73 | 3.08 | 4.01 | 3.68 | 0.188 | 2.62 | 2.37 | 1.43 | 1.34
CCTACTGGGCCACGAAAGGTCATTAATTCAGTGA | 5.58 | 5.87 | 1.7 | 0.266 | 3.46 | 5.12 | 1.71 | 5.32 | 1.1 | 3.79 | 4.39 | 4.33 | 3.75 | 0.737 | 4.52 | 3.67 | 1.04 | 2.25
CCGACTGGGGCAGAAAGATTACCATACCATCCGG | 1.53 | 0.903 | -0.59 | -1.13 | -0.627 | -0.737 | -0.227 | -0.36 | -0.0256 | 0.0416 | -0.533 | -0.183 | 0.217 | -0.916 | 0.0291 | -0.794 | -0.569 | -0.722
GCATATAGGTAATACACGGTGAAAGTCCGATTGT | 3.87 | 2.67 | 0.895 | 1.01 | 0.267 | 0.213 | 0.115 | 0.564 | 0.666 | -0.0307 | 0.0641 | 0.309 | 0.397 | 0.18 | 0.407 | 1.23 | -0.424 | 0.0175
ACTATTAGTTGAGACGAGGGCCACCGATAGGTTG | -0.292 | 0.0879 | 0.833 | 0.398 | -0.375 | -0.504 | -0.253 | -0.185 | 0.235 | 0.235 | 0.318 | 0.392 | 0.514 | 0.0416 | 0.26 | -0.0155 | -0.379 | -0.0608
